Some compounds were tested as several samples or in several runs, with calls that do not always agree. Active and inactive are the calls of the source. How the source made its calls: active means hit-call score of the fitted dose curve at least 0.9, where 1 is the maximum; inactive means score below 0.9.
Experiments:
[1] = read-out: Monocyte Chemoattractant Protein-1 (MCP1), CCL2 (gene 6347); assay: BSK_IMphg_MCP1: BioMAP Diversity Plus: IMphg Assay for Monocyte Chemoattractant Protein-1 (MCP1) Biomarker Activity (AID 2284253); details: primary human endothelial cells with macrophages
Outline: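 ELISA readout of MCP-1 at 24 hours in IMphg co-cultures of venular endothelial cells and macrophages, normalised to DMSO; parallel cultures stained with sulforhodamine B for overt cytotoxicity.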

[2] = read-out: Interleukin-8 (IL8), CXCL8 (gene 3576); assay: BSK_KF3CT_IL8: BioMAP Diversity Plus: KF3CT Assay for Interleukin-8 (IL8) Biomarker Activity (AID 2284254); details: primary human keratinocytes with fibroblasts
Outline: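 Human primary keratinocyte plus foreskin fibroblast co-culture dosed with test chemicals; IL-8 measured by ELISA 24 h after dosing. Activity fitted in the positive direction relative to DMSO negative control.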

[3] = read-out: Macrophage Inflammatory Protein-1 Alpha (MIP1a), CCL3 (gene 6348); assay: BSK_IMphg_MIP1a: BioMAP Diversity Plus: IMphg Assay for Macrophage Inflammatory Protein-1 Alpha (MIP1a) Biomarker Activity (AID 2284255); details: primary human endothelial cells with macrophages
Outline: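 MIP-1a protein levels were quantified by ELISA after 24 h treatment of human endothelial cell–macrophage co-cultures, compared with DMSO. Parallel cultures were fixed with TCA and stained with 0.1% SRB to gauge overt cytotoxicity.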

[4] = read-out: Plasminogen activator inhibitor-1 (PAI1), SERPINE1 (gene 5054); assay: BSK_MyoF_PAI1: BioMAP Diversity Plus: MyoF Assay for Plasminogen activator inhibitor-1 (PAI1) Biomarker Activity (AID 2284256); details: primary human lung fibroblasts;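 further: PAI-1 protein level measured by ELISA in fibroblast cultures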
Outline: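 ELISA read-out of PAI-1 from primary human lung fibroblast cultures 24 h after dosing; gain-of-signal fit versus DMSO control.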

CD69, CD69 (gene 969) = assay: BSK_IMphg_CD69: BioMAP Diversity Plus: IMphg Assay for CD69 Biomarker Activity (AID 2284257); details: primary human endothelial cells with macrophages
Outline: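 Readout is ELISA for CD69 in primary human venular endothelial cell/macrophage co-culture, taken at 24 h post-dosing. SRB staining of parallel cultures gauged overt cytotoxicity; signal increase versus DMSO defined activity.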

[5] = read-out: Eotaxin 3, CCL26 (gene 10344); assay: BSK_BF4T_Eotaxin3: BioMAP Diversity Plus: BF4T Assay for Eotaxin 3 Biomarker Activity (AID 2284258); details: primary human bronchial epithelial cells with fibroblasts
Outline: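 ELISA measurement of Eotaxin-3 after 24 h chemical exposure in a bronchial epithelial/dermal fibroblast co-culture, with DMSO as baseline. Parallel SRB staining (0.1% SRB after 10% TCA fixation, 560 nm) flagged overt cytotoxicity.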

[6] = read-out: Monocyte Chemoattractant Protein-1 (MCP1), CCL2 (gene 6347); assay: BSK_BF4T_MCP1: BioMAP Diversity Plus: BF4T Assay for Monocyte Chemoattractant Protein-1 (MCP1) Biomarker Activity (AID 2284259); details: primary human bronchial epithelial cells with fibroblasts
Outline: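 MCP-1 ELISA readout taken 24 h after dosing in the BF4T system (bronchial epithelial cells plus dermal fibroblasts). Parallel SRB total-protein staining flagged cytotoxicity; DMSO served as baseline, positive fitting direction.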

[7] = read-out: Intercellular Adhesion Molecule 1 (ICAM1), ICAM1 (gene 3383); assay: BSK_BF4T_ICAM1: BioMAP Diversity Plus: BF4T Assay for Intercellular Adhesion Molecule 1 (ICAM1) Biomarker Activity (AID 2284260); details: primary human bronchial epithelial cells with fibroblasts
Outline: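 ICAM-1 levels measured by ELISA after 24 h chemical treatment of bronchial epithelial cell/dermal fibroblast co-cultures, read against DMSO baseline. Overt cytotoxicity checked in parallel cultures by sulforhodamine B staining.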

[8] = read-out: Interleukin-8 (IL8), CXCL8 (gene 3576); assay: BSK_MyoF_IL8: BioMAP Diversity Plus: MyoF Assay for Interleukin-8 (IL8) Biomarker Activity (AID 2284261); details: primary human lung fibroblasts
Outline: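 ELISA read-out of IL-8 from primary human lung fibroblasts, 24 h post-dose; positive-direction curve fitting relative to DMSO vehicle baseline.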

CD90, THY1 (gene 7070) = assay: BSK_BF4T_CD90: BioMAP Diversity Plus: BF4T Assay for CD90 Biomarker Activity (AID 2284262); details: primary human bronchial epithelial cells with fibroblasts
Outline: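 CD90 levels by ELISA after 24 h treatment of human bronchial epithelial cell/dermal fibroblast cultures, analysed versus DMSO. Overt cytotoxicity checked in parallel cultures by sulforhodamine B staining.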

[9] = read-out: Interleukin-8 (IL8), CXCL8 (gene 3576); assay: BSK_BF4T_IL8: BioMAP Diversity Plus: BF4T Assay for Interleukin-8 (IL8) Biomarker Activity (AID 2284263); details: primary human bronchial epithelial cells with fibroblasts
Outline: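 Human bronchial epithelial cells with dermal fibroblasts co-culture; IL-8 measured by ELISA 24 hours after dosing, fitted vs DMSO. Cytotoxicity tracked in parallel cultures by SRB total-protein staining.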

[10] = read-out: Interleukin-1 alpha (IL1a), IL1A (gene 3552); assay: BSK_BF4T_IL1a: BioMAP Diversity Plus: BF4T Assay for Interleukin-1 alpha (IL1a) Biomarker Activity (AID 2284264); details: primary human bronchial epithelial cells with fibroblasts
Outline: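 ELISA read-out of IL-1α from bronchial epithelial cell/dermal fibroblast co-cultures 24 h after compound addition. Increases scored against DMSO negative control. Cytotoxicity monitored by sulforhodamine B staining of parallel cultures.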

Decorin, DCN (gene 1634) = assay: BSK_MyoF_Decorin: BioMAP Diversity Plus: MyoF Assay for Decorin Biomarker Activity (AID 2284265); details: primary human lung fibroblasts
Outline: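 Human lung fibroblasts in the MyoF system were exposed to compound for 24 h, after which decorin was quantified by ELISA. Activity was fitted in the positive direction relative to DMSO negative control.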

KRT18 (gene 3875) = assay: BSK_BF4T_Keratin818: BioMAP Diversity Plus: BF4T Assay for Keratin 818 Biomarker Activity (AID 2284266); details: primary human bronchial epithelial cells with fibroblasts
Outline: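 Keratin 8/18 levels quantified by ELISA after 24 h chemical treatment of bronchial epithelial cell/dermal fibroblast co-cultures, fitted in positive direction relative to DMSO. Parallel SRB staining tracks overt cytotoxicity.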

[11] = BSK_MyoF_SRB: Viability Assessment in the BioMAP Diversity Plus: MyoF Assay (AID 2284267); details: primary human lung fibroblasts;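 further: total protein by SRB absorbance in parallel cultures as cytotoxicity measure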
Outline: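 Confluent human lung fibroblasts were exposed to test chemicals for 24 h. Parallel wells were then fixed in 10% TCA, stained with 0.1% sulforhodamine B and measured at 560 nm. DMSO served as baseline for curve fitting.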

[12] = read-out: Matrix Metallopeptidase 1 (MMP1), MMP1 (gene 4312); assay: BSK_MyoF_MMP1: BioMAP Diversity Plus: MyoF Assay for Matrix Metallopeptidase 1 (MMP1) Biomarker Activity (AID 2284268); details: primary human lung fibroblasts
Outline: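 ELISA readout of MMP1 in primary human lung fibroblast cultures, 24 h post-dosing. Gain of signal versus DMSO vehicle control defines activity. Parallel SRB staining (0.1% after 10% TCA fixation, 560 nm) flags overt cytotoxicity.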

[13] = read-out: TIMP metallopeptidase inhibitor 1 (TIMP1), TIMP1 (gene 7076); assay: BSK_MyoF_TIMP1: BioMAP Diversity Plus: MyoF Assay for TIMP metallopeptidase inhibitor 1 (TIMP1) Biomarker Activity (AID 2284269); details: primary human lung fibroblasts
Outline: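 TIMP-1 levels were determined by ELISA in human lung fibroblasts treated for 24 h. DMSO served as negative control and baseline for upward curve fitting.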

[14] = read-out: Matrix Metallopeptidase 1 (MMP1), MMP1 (gene 4312); assay: BSK_BF4T_MMP1: BioMAP Diversity Plus: BF4T Assay for Matrix Metallopeptidase 1 (MMP1) Biomarker Activity (AID 2284270); details: primary human bronchial epithelial cells with fibroblasts
Outline: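 MMP-1 quantified by ELISA in primary human bronchial epithelial/dermal fibroblast co-cultures, 24 hours post-dosing, with DMSO as baseline; parallel sulforhodamine B staining (560 nm) tracks overt cytotoxicity.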

[15] = read-out: Matrix Metallopeptidase 3 (MMP3), MMP3 (gene 4314); assay: BSK_BF4T_MMP3: BioMAP Diversity Plus: BF4T Assay for Matrix Metallopeptidase 3 (MMP3) Biomarker Activity (AID 2284271); details: primary human bronchial epithelial cells with fibroblasts
Outline: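 MMP-3 level read by ELISA after 24 h chemical exposure of bronchial epithelial cell/dermal fibroblast co-cultures, fitted upward relative to DMSO. Parallel cultures stained with 0.1% SRB after TCA fixation gauge overt cytotoxicity.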

[16] = read-out: Tissue plasminogen activator (tPA), PLAT (gene 5327); assay: BSK_BF4T_tPA: BioMAP Diversity Plus: BF4T Assay for Tissue plasminogen activator (tPA) Biomarker Activity (AID 2284272); details: primary human bronchial epithelial cells with fibroblasts
Outline: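 tPA level quantified by ELISA at 24 h post-treatment in bronchial epithelial/dermal fibroblast co-cultures, gain of signal scored against DMSO baseline. Parallel cultures stained with 0.1% SRB (560 nm) to flag overt cytotoxicity.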

Measured: AC50

Cn1cnc([N+](=O)[O-])c1Sc1ncnc2nc[nH]c12
inactive: [1] | [2] | [3] | [4] | CD69, CD69 (gene 969) | [5] | [6] | [7] | [8] | CD90, THY1 (gene 7070) | [9] | [10] | Decorin, DCN (gene 1634) | KRT18 (gene 3875) | [11] | [12] | [13] | [14] | [15] | [16]
active: [3] 12.2 µM | [16] 7.93 µM

From PubChem BioAssay (EPA / NIEHS)
